Assay outcomes from PubChem.
Only a selection was taken, and hits are over-represented in it overall.
Cycloheximide cs – affects cycloheximide protein synthesis inhibition readout, counter-screen | cell reporter, cycloheximide protein synthesis inhibition counterscreen | actives 12% (n = 300,000) | max response, % | AID 2314; in the data active = max response mostly above about 13%, no sharp cut-off; inactive = mostly below about 14%; also: read at 38.3 µM for the half of the compounds with a filed dose; 0% is about no effect
LASV entry inh – Lassa virus entry inhibition; Lassa virus pseudotype entry inhibition, cell reporter; Potency, µM (top dose mostly 37.9 µM), without a hit: at the highest dose activity change, negative = inhibition, usual class: inhibitors; actives 1.2% (n = 300,000); AID 540256; calls by dose curve; tested in HEK293 cells; also: potency is read from the fitted curve at half-maximal effect; % is scaled to controls: 0 for no effect and ±100 for the full control effect; nearly all actives have a fitted effect of over 50% in size
Shiga inhibitor – Shiga toxin inhibition | actives 9.2% (n = 290,000) | Vero cells, Shiga toxin protein synthesis inhibition reporter | AID 2315 | inhibition, % at 38.7 µM; in the data active = inhibition mostly above about 28%, no sharp cut-off; inactive = mostly below about 43%; also: 0% is about no effect
AMA1-RON2 inh – disrupts binding of P. falciparum AMA1 to RON2; AlphaScreen AMA1-biotinylated RON2 peptide binding; actives 0.2% (n = 360,000); AID 720542; Potency, µM (titrated, usually from 58.2 µM), inactives show at the top dose activity change, negative = inhibition, actives largely listed as inhibitors; active = well fitted inhibition curve with a large enough effect; inconclusive = small, poorly fitted or top-dose-only effect; inactive = no such curve, though single readings can be large or run the other way;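 also: potency is read from the fitted curve at half-maximal effect; 0% = vehicle wells and -100% = peptide control; nearly all actives have a fitted effect of over 45% in size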
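AMA1 (3D7) with his tag at 25 nM final met compounds first, then biotinylated RON2 peptide at 25 nM; detection used donor plus acceptor beads, 10 µg/mL apiece, read by AlphaScreen after 30 min at room temperature.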
MARV entry inh – Marburg virus entry inhibition. Potency, µM (highest dose often 37.8 µM), for inactives: top-dose activity change, negative = inhibition, actives largely listed as inhibitors. actives 1.8% (n = 300,000). AID 540276. Marburg virus pseudotyped entry inhibition, cell reporter; calls by dose curve; tested in HEK293 cells; also: potency is read from the fitted curve at half-maximal effect; % is scaled to controls: 0 for no effect and ±100 for the full control effect
Starred values were filed as active, the others as inactive; u = inconclusive; x = no result given; [ ] = another dose, or the depositor's remark.

SMILES	Cycloheximide cs	LASV entry inh	Shiga inhibitor	AMA1-RON2 inh	MARV entry inh
CC(C)Oc1ccc(C(=O)NNC(=O)c2ccccc2C(=O)O)cc1	17.4*	x	30.4	43.0%	x
COc1cccc(Cn2c(=O)n(CCc3ccccc3)c(=O)c3c2c2cc(OC)ccc2n3C)c1	x	-1.4%[46.1 µM]	x	x	x
CC(=O)c1ccc(-c2cccs2)s1	23.8*	15.6%[46.1 µM]	35.7*	5.8%	12.6%[46.1 µM]
OC(CN1c2ccccc2Sc2ccccc21)Cn1nnc2ccccc21 (stereo not given)	15.7*	-2.1%	17.9	-16.5%	u
O=C(Nc1ccc(Cl)cc1)/C(=C/c1ccc([N+](=O)[O-])cc1)c1nc2ccccc2s1	55.9*	x	115.2*	x	x
COc1ccc(-c2c(C)c3cc(O)ccc3oc2=O)cc1	17.7*	3.1%[46.1 µM]	23.6	17.5%	20.4%[46.1 µM]
O=C(NCCc1csc(-c2cccnc2)n1)c1cccc(C(F)(F)F)c1	x	-19.5%[46.1 µM]	x	x	x
CC(NC(=O)C1CCCN(C(=O)c2ccc(Cl)cc2)C1)c1cccc(C(F)(F)F)c1 (stereo not given)	x	x	x	0.0%	x
CCc1ccc(OCC(=O)N/N=C/c2cc([N+](=O)[O-])ccc2N2CCCCCC2)cc1	0.4	u	-9.3	7.2%	13.4%
CC(C)N(C(=O)Cn1cc(SCC(=O)Nc2ccccc2C(F)(F)F)c2ccccc21)C(C)C	x	23.6%[46.1 µM]	x	x	x
COc1ccc(NC(=O)CCN2C(=O)[C@@H]3[C@H](C2=O)[C@H]2C=C[C@@H]3C2)cc1	2.2	x	32.8	-2.7%	x
Cc1ccc(OCC(=O)Nc2ccc3c(c2)OCCO3)cc1C	31.5*	u	178.5*	29.4%	u
Cc1c(NC(=O)Nc2ccccc2C(F)(F)F)sc2nc3n(c(=O)c12)CCC(C)CC3 (stereo not given)	x	x	x	x	19.2%[46.1 µM]
CCc1ccc(-c2nn(CC(=O)NCc3ccccc3)c3c2cnc2ccc(C)cc23)cc1	x	-2.5%[46.1 µM]	x	x	x
Cc1cc(O)c(C=Nc2ccc(N3CCOCC3)cc2)c(C)c1Cl	-1.0	u	x	-2.1%	-0.5%[46.1 µM]
CC(C)Oc1ccc(C(=O)NCc2ccco2)cc1	29.1*	-2.8%	38.1*	4.6%	u
CCN1C(=NCc2ccco2)N[C@@H](CCc2ccccc2)[C@H](C(=O)OC)[C@H]1C	x	u	x	x	33.1%[14.2 µM]
CCc1ccc(C(=O)NCc2cnn(C)c2)s1	23.8	u	37.3*	-2.4%	7.5%[46.1 µM]
Cc1cc(Cl)c(S(=O)(=O)N/N=C/c2ccc3c(c2)OCO3)c(Cl)c1	40.6*	1.0%	53.5*	-11.2%	11.4%
COc1ccc(-c2nc(CS(=O)CC(=O)NCc3ccc4c(c3)OCO4)c(C)o2)cc1OC (stereo not given)	5.3	x	8.4	0.0%	x
COC(=O)c1ccc(CSc2nc3ccc(Cl)cc3[nH]2)o1	-2.0	-6.7%	-6.4	-14.1%	6.5%
COC(=O)C1=NN(C(=O)c2cccc(Cl)c2)C(O)(C(C)(C)C)C1 (stereo not given)	50.9*	16.7%	91.9*	34.3%	0.8%
CC1CCN(C(=O)COC(=O)c2ccc(Br)o2)CC1	66.6*	u	93.8*	5.6%	9.8%
CC12CCC(C(=Nc3ccc(N=C4C(=O)C5(C)CCC4C5(C)C)cc3)C1=O)C2(C)C	1.2	x	-3.7	-4.4%	x
COc1ccc(NC(=O)c2ccc(NC(=O)c3cccnc3)cc2)cc1	x	x	x	-11.1%	x
SMILES	Cycloheximide cs	LASV entry inh	Shiga inhibitor	AMA1-RON2 inh	MARV entry inh
O=C(NNc1nc2cc3c(cc2s1)OCO3)c1ccccc1	61.3*	u	90.5*	98.4%	24.0%
COc1ccc(NC(=O)CSc2nccn2C)c([N+](=O)[O-])c1	23.2*	0.3%	60.4*	-0.9%	23.8%[46.1 µM]
CCCc1ccc(-c2cc(C(=O)N3CCN(c4ccccn4)CC3)c3ccccc3n2)cc1	48.8*	x	31.5	-4.5%	x
COc1cc([N+](=O)[O-])ccc1NC(=O)NNC(=O)CCc1ccccc1	-1.0	x	-2.2	128.8%	x
Cc1cc(/C=C2\C(=N)N3N=CSC3=NC2=O)c(C)n1Cc1ccccc1	14.2*	-22.5%	52.3	36.2%	u
CCCCn1ccnc1C(=O)c1ccc(S(=O)(=O)N(CCOC)CCOC)cc1	0.7	-20.2%	-13.7	-3.8%	-0.9%
COc1ccccc1-c1n[nH]c(=S)n1-c1ccccc1	19.7*	0.7%	14.5	42.1%	-15.7%[46.1 µM]
CCC(=O)Nc1ccc2c(c1)Cc1cc(NC(=O)CC)ccc1-2	-3.3	x	-9.4	2.7%	x
O=C(CSc1nc2c(sc3ccccc32)c(=O)n1CCCN1CCOCC1)NC1CCCC1	1.5	-3.2%	-8.6	-3.3%	8.2µM*
